Screening data as filed in PubChem BioAssay.
IMPase Li cell – membrane-permeable IMPase blocker, potentiated with lithium; CHO-M1 cells, IP1 TR-FRET (IP-One), carbachol + lithium; Potency, µM (titrated, usually from 59.4 µM), for the others: at the top dose activity, negative = IMPase inhibition, hits mostly inhibitors; 0.35% of 210,000 active; AID 1457;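 note: IP1 builds up when IMPase is blocked and the TR-FRET signal falls; potency is the fitted concentration of half-maximal effect; plate controls were basal vehicle for no effect and high inhibitor control for full effect; nearly all actives have a fitted effect of over 50% in size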
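Test compounds were applied to CHO-M1 cells previously cultured for 16–30 h at 2000 per well. A small lithium amount accompanied them; after 30 min at 37C, IP1 was quantified by TR-FRET.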
IMPase inh – membrane-permeable compound that blocks inositol monophosphatase; CHO-M1 cells, IP1 accumulation, HTRF TR-FRET ratio; inhibition (IP1 accumulation), % at 46.1 µM; 120,000 tested, under 10 active; AID 901; active = well fitted curve in the direction sought with a large enough effect in the signal ratio, not every such curve was filed as active; inconclusive = small, poorly fitted or top-dose-only effect, or a change in a side signal; inactive = no such curve, though single readings can be large or run the other way; the % refers to the signal ratio;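 note: cells stimulated with carbachol in lithium chloride buffer; plate controls were DMSO basal wells for no effect and reference inhibitor wells for full effect; higher means more IMPase inhibition seen as more IP1 and lower FRET ratio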
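Seeded CHO-M1 cells were dosed with compound at up to 46 uM, stimulated with carbachol for 30 min, then lysed in IP-One detection reagents. Higher IP1 lowers the TR-FRET signal.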
HttQ103 aggreg – inhibitors of mutant huntingtin aggregate formation in PC12 cells. AID 1688. Potency, µM (series often up to 46.1 µM), for the others: at the top dose activity change, negative = inhibition, hits mostly inhibitors. PC12 HttQ103-GFP aggregates, Acumen cytometry, 40 h. 1.1% of 220,000 active; note: potency is the fitted concentration of half-maximal effect; % is set by controls: 0 for no effect and ±100 for the full control effect; nearly all actives have a fitted effect of over 60% in size
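Inducible Q103 Huntingtin exon 1–GFP PC12 line, 1500 cells/well in phenol red free DMEM with 5% equine and 5% calf serum. Tebufenozide 100 nM induced expression; compounds titrated; aggregates quantified by cytometry.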
HTT cytoprotect – protects HTT-Q103 PC12 cells, measured by ATP; PC12 HTT-Q103 induced, cytoprotection, ATP luminescence, 40 h; Potency, µM (top dose mostly 56.4 µM), without a hit: cytoprotection (ATP increase), most hits filed as activators; 0.14% of 230,000 active; AID 1471; note: potency is the fitted concentration of half-maximal effect; % of control where 0% means no effect; nearly all actives have a fitted effect of over 45% in size
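ATP quantification (ATPlite) reports survival of PC12 cells in which tebufenozide, 100 nM final, switches on Htt exon 1 with 103 glutamines linked to GFP; compounds are titrated.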
HPGD block – inhibitors of human 15-hydroxyprostaglandin dehydrogenase (HPGD). Potency, µM, inactives show at the highest dose activity change, negative = inhibition, most hits filed as inhibitors. 4.3% of 150,000 active. AID 894. purified HPGD, NADH fluorescence kinetic, PGE2 substrate. P15428; active = well fitted inhibition curve with a large enough effect, not every such curve was filed as active; inconclusive = small, poorly fitted or top-dose-only effect, or another doubt; inactive = no such curve, though single readings can be large or run the other way; note: potency is the fitted concentration of half-maximal effect; % is set by controls: 0 for no effect and ±100 for the full control effect
Target sequence (P15428 whole entry, looked up): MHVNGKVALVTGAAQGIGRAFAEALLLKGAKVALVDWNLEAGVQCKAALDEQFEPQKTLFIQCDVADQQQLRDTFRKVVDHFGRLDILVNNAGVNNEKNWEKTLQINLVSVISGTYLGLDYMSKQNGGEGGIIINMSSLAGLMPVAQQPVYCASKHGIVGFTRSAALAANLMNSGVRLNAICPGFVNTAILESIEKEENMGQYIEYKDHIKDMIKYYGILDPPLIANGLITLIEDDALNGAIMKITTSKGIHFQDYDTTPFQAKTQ
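20 nM HPGD preincubated 15 min at room temperature with compound in 50 mM Tris-HCl pH 8, 0.01% Tween 20. Started with 1 mM NAD+ and 30 uM prostaglandin E2; NADH fluorescence (360/450 nm) read 5 times over 30-s intervals, last minus first.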
ALDH1A1 inh – inhibitors of human aldehyde dehydrogenase 1A1; AID 1030; Potency, µM (titrated, usually from 75.3 µM), for the others: at the highest dose activity, negative = inhibition, usual class: inhibitors; Purified ALDH1A1, NADH fluorescence, propionaldehyde substrate; 7.3% of 220,000 active; active = well fitted inhibition curve with a large enough effect, not every such curve was filed as active; inconclusive = small, poorly fitted or top-dose-only effect, or another doubt; inactive = no such curve, though single readings can be large or run the other way;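 note: potency is the fitted concentration of half-maximal effect; plate controls were no enzyme wells and a reference inhibitor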
Target sequence (P00352 whole entry, looked up): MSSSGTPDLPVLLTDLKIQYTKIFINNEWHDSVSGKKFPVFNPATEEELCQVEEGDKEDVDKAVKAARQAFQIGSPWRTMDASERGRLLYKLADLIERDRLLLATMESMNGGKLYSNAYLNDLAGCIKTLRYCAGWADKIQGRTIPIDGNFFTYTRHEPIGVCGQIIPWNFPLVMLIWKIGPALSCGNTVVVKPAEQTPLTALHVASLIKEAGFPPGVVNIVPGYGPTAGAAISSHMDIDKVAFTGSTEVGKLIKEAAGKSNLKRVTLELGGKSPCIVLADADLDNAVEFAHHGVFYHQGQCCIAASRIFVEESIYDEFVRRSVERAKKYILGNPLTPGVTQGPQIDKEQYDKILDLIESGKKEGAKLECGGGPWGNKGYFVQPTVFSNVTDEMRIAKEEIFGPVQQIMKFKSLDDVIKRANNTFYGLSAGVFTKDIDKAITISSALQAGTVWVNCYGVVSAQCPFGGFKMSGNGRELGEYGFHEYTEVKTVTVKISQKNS
* marks the source's active call; other numbers are inactive results; ? = inconclusive; . = not tested or not shown; ! = not active in a repeat; [ ] = dose if it differs, or a comment. Rows were chosen to be rich in hits. Some 9.4% of all compounds tested hit in one or more screens of this group. Unless noted, calls come from the whole dose curve; as a rule, active = well fitted curve in the direction sought with a large enough effect; inconclusive = small, poorly fitted or top-dose-only effect, or another doubt; inactive = no such curve, though single readings can be large; an effect the other way counts as inactive or inconclusive.

SMILES | IMPase Li cell | IMPase inh | HttQ103 aggreg | HTT cytoprotect | HPGD block | ALDH1A1 inh
COc1ccc(C(=O)CSc2nnc(CNc3ccc(F)cc3)o2)cc1 | -6% | . | 6% | -29% | . | ?
CC(C)(C)c1ccc(C2CC2C(=O)N/N=C\c2ccc[nH]2)cc1 (stereo not drawn) | 15% | . | 2.5µM* | -68%[10 µM] | . | 1%
CN(C)S(=O)(=O)c1ccc(N2CCN(S(=O)(=O)c3ccc(F)cc3)CC2)c(Cl)c1 | 14%[38.3 µM] | -7 | 10µM* | -22%[10 µM] | -3% | 7%
CCOC(=O)c1cc(CC)sc1/N=C/C1C(=O)CC(C)(C)CC1=O | 8% | -4 | 31% | -24%[10 µM] | -4% | 11µM*
CC(=O)c1ccc(OC2C=CC(c3ccc(Cl)cc3)OC2CO)cc1 (stereo not drawn) | . | . | . | ? | . | 1%[13.5 µM]
N#C/C(=C\c1coc2ccccc2c1=O)C(N)=S | -15% | . | -11% | 1% | . | 32µM*
COc1ccc(CNc2ccnc(-c3cccc(NS(C)(=O)=O)c3)n2)c(OC)c1 | 4% | . | . | -52% | . | 1%
Cc1ccc(S(=O)(=O)NC(=O)NC2CCCCCCC2)cc1 | . | . | 25% | 16% | . | .
c1ccc(-c2nc(-c3ccccc3)c(Nc3ccc4ccccc4c3)o2)cc1 | 13% | . | . | ? | -5% | 8%
O=C(NCc1ccccc1)c1ccccc1Br | 6% | . | 2% | -35% | . | 6%
COc1cc2c(cc1NC(=O)COc1ccc(Br)c(C)c1)oc1ccccc12 | . | 5 | . | . | . | .
CCN1/C(=C/C(C)=O)Sc2ccc(OC)cc21 | 29%[38.3 µM] | 6 | ? | 10% | 13µM*! | ?
COc1cc(/C=C/C(=O)CC(=O)/C=C/c2ccc(O)c(OC)c2)ccc1O | 7% | -9 | ? | ? | 14µM*! | 8.9µM*!
COC(=O)c1sc(NC(C)=O)c(C(=O)OC)c1C | 23%[38.3 µM] | -8 | -3% | -7% | 32µM* | ?
Nc1cc2c(cc1O)CCCC2 | 32% | . | 30% | -2% | . | 2.2µM*
Cc1ccc(NC(=S)NNC(=S)NCc2ccccc2)cc1 | 1%[38.3 µM] | 1 | -16% | 4% | -27% | 0.63µM*
CCc1ccc(NS(=O)(=O)c2ccc3oc(=O)c4ncn(CC)c4c3c2)cc1 | . | -1 | . | . | . | .
O=C(COC(=O)c1ccc(Cl)c(S(=O)(=O)N2CCc3ccccc3C2)c1)Nc1ncc(Cl)cc1Cl | -4% | . | -4% | 13%[10 µM] | -12% | -3%
CCOC(=O)C1C(=O)C=C(/C=C/c2ccc(N(C)C)cc2)CC1c1ccccc1 (stereo not drawn) | -22% | 1 | ? | -2%[10 µM] | -4% | 0%
O=C(Oc1cccc(OC(=O)N2CCCCC2)c1)N1CCCCC1 | 1% | . | 0%[9.22 µM] | 12%[10 µM] | . | -1%
Cc1csc(N/N=C\c2cccnc2)n1 | -4% | . | -2% | 19% | . | 11µM*
COc1cc(-c2nnc(SCc3cc(=O)oc4cc(C)ccc34)o2)cc(OC)c1OC | 10%[38.3 µM] | 9 | ? | 2%[10 µM] | ? | 6.3µM*
COC(=O)CN1C(=O)C2(OCCCO2)c2ccccc21 | 15%[38.3 µM] | 3 | -16% | -3%[0.074 µM] | -8% | -7%
Cc1cccc(NC(=O)Cn2cc(C(=O)c3ccco3)c3ccccc32)c1C | . | 0 | . | . | . | .
S=C(c1nc2ccccc2[nH]1)N1CCOCC1 | 1% | 4 | -3% | 0%[1.9 µM] | ? | 13µM*
SMILES | IMPase Li cell | IMPase inh | HttQ103 aggreg | HTT cytoprotect | HPGD block | ALDH1A1 inh
CCCc1[nH]nc2c1C(c1ccc(OC)cc1OC)C(C#N)=C(N)O2 (stereo not drawn) | 11%[38.3 µM] | 7 | ? | 18%[10 µM] | -6% | ?
COc1cccc(CN2CC(O)=C(c3nc(-c4ccc(Cl)cc4)cs3)C2=N)c1 | 5.6µM* | 18 | 13% | -9% | -24% | ?
Oc1ccc(CNc2ccc(F)cc2)c2cccnc12 | -14%[38.3 µM] | -7 | -8% | -38% | -18% | 8.9µM*
CCCCn1c(O)c(N=NC(=O)c2ccco2)c2ccccc21 | 2% | . | -14% | -10%[10 µM] | -24% | -1%
CCC(=O)N1CCc2cc(S(=O)(=O)Nc3ccc4c(c3)OCCO4)ccc21 | 36%[38.3 µM] | 17 | 7.9µM* | 26% | -2% | -6%
O=C(CSc1nnc(COc2ccc(Cl)cc2)o1)N1c2ccccc2CCc2ccccc21 | 19%[38.3 µM] | 8 | -14% | -53% | 2% | 22µM*
Cc1cccc2cc(CN(Cc3ccco3)C(c3nnnn3CCc3ccccc3)C(C)C)c(=O)[nH]c12 (stereo not drawn) | 12%[38.3 µM] | 7 | 1%[9.22 µM] | -17%[10 µM] | ? | 32µM*
C[C@@H]1C(=O)N(C)C(=O)c2nc[nH]c21 | . | -1 | . | -8%[1.9 µM] | . | .
COc1cccc(C(Nc2ccccn2)c2oc(CO)cc(=O)c2O)c1 (stereo not drawn) | 3% | . | -6% | -19% | . | ?
O=C(OCC#CCSc1nnc(-c2ccccc2)o1)c1cccs1 | 39%[38.3 µM] | 16 | 18% | -14% | 16µM* | 20µM*
O=C(Cc1cccs1)N/N=C/c1ccco1 | -2% | 2 | -9% | -19%[10 µM] | -12% | -3%
CCc1ccccc1Nc1nc2ccccc2c2nncn12 | . | -1 | . | . | . | .
CC(C)c1ccc(Nc2c(-c3ccc(N4CCOCC4)cc3)nc3ncccn23)cc1 | . | 1 | . | . | . | .
CC(=O)OC[C@H]1O[C@@H](O/N=C/C[C@@H]2C=C[C@H](OC(C)=O)[C@@H](COC(C)=O)O2)[C@H](OC(C)=O)[C@@H](OC(C)=O)[C@@H]1OC(C)=O | 0% | . | 11% | . | -13% | -1%
COCCn1c(=N)c(C(=O)NC(C)c2ccccc2)cc2c(=O)n3cc(C)ccc3nc21 (stereo not drawn) | . | 6 | . | . | . | .
S=C(Nc1ccc(Cl)cc1)Nc1cccc2cnccc12 | 4% | . | ? | . | ? | 18µM*
Cc1cccc(NC(=S)NNC(=S)NC2CCCCC2)c1C | 11% | . | 1%[9.22 µM] | 18%[10 µM] | . | 2µM*
CCOCCCNS(=O)(=O)c1ccc(OC)c(Cl)c1Cl | 7% | 18 | 14% | -5%[10 µM] | -14% | 2.2µM*
O=c1c(-c2ccc(Cl)cc2)c(C(F)(F)F)oc2c(CN3CCCCC3)c(O)ccc12 | . | -2 | . | . | . | .
COc1ccc(C(=O)CSc2nc3ccccc3n2CC(=O)c2ccccc2)cc1 | 14%[38.3 µM] | 11 | -10% | -10% | -5% | 25µM*
